# Activity calls are given as the source filed them. Unless noted, no rule for the calls is given here.
# Experiments:
# [1] = resazurin metabolic signal in HepG2 cells – cell-based, resazurin fluorescence, 24 h, PK04 Diversity Set, profiling panel (AID 1172); conditions: HepG2 viability, higher = more signal
# [2] = budding yeast growth changes without added modifier – OD600, strain BY4716, 24 h, basal condition, primary screen (AID 1173); conditions: S. cerevisiae BY4716 growth, OD600, 24 h; higher = more signal, called active from +8 up or from −8 down
# [3] = viability profiling in MM1S myeloma cells – cell-based, resazurin fluorescence, basal, 24 h, PK04 Diversity Set, profiling panel (AID 1174); conditions: higher = more signal, called active from +8 up or from −8 down;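 also: MM1S multiple myeloma cell line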
# [4] = target: Dihydroorotate dehydrogenase (quinone), mitochondrial (Plasmodium falciparum (isolate 3D7)) (UniProt Q08210); experiment: inhibition of P. falciparum DHODH – biochemical, C-terminal His tag, absorbance 600 nm, primary screen (AID 1175); conditions: PfDHODH enzyme, DCIP absorbance 600 nm; higher = more signal, called active from +8 up or from −8 down;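 also: recombinant parasite enzyme with a five histidine tag at its C terminus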
# Sequence of Dihydroorotate dehydrogenase (quinone), mitochondrial (Plasmodium falciparum (isolate 3D7)) (Q08210 whole entry, looked up): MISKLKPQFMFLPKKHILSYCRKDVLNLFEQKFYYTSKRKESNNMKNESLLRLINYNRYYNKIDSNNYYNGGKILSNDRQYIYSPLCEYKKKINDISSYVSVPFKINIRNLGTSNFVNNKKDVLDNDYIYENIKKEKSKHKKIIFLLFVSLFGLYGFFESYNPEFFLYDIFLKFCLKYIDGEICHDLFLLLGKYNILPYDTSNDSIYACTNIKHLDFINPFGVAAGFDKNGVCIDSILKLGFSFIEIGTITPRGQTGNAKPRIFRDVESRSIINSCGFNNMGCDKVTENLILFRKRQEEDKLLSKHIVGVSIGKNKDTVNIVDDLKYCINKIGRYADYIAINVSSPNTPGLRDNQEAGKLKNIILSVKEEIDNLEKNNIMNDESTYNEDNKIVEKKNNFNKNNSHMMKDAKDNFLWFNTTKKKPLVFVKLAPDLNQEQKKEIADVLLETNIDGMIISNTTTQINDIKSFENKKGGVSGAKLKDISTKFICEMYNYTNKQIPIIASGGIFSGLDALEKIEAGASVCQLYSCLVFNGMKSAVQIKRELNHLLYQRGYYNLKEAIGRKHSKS
# [5] = inhibition of PAO1 biofilm formation – strain PAO1, LB-PBS medium, absorbance 600 nm, primary screen (AID 1176); conditions: P. aeruginosa PAO1 growth/biofilm, A600, 12 h; higher = more signal
# [6] = growth modulation of vineyard yeast isolate – strain RM11-1a, OD600, basal, 24 h, primary screen (AID 1177);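 also: cultures grown under basal conditions with no added stressor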; conditions: S. cerevisiae RM11-1a growth, OD600, 24 h; higher = more signal, called active from +8 up or from −8 down
# [7] = growth of efflux-deficient E. coli DRC39 – strain DRC39, OD650, 24 h, E. coli filamentation inducers, primary screen (AID 1178);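 also: growth measured as culture turbidity by optical density at 650 nm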; conditions: E. coli DRC39 acrAB, higher = more signal, called active from +8 up or from −8 down
# [8] = growth of efflux-deficient E. coli DRC39 – strain DRC39, OD650, 48 h, E. coli filamentation inducers, primary screen (AID 1179);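 also: screen aims at cell division blockers that make cells filament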; conditions: E. coli DRC39 delta-acrAB growth, higher = more signal, called active from +8 up or from −8 down
# [9] = viability profiling in RPMI8226 myeloma cells – cell-based, resazurin fluorescence, basal, 24 h, PK04 Diversity Set, profiling panel (AID 1180); conditions: higher = more signal;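 also: RPMI8826 multiple myeloma cell line at 5000 cells per well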
# [10] = target: E3 ubiquitin-protein ligase XIAP (Homo sapiens) (UniProt P98170); experiment: small molecules binding XIAP protein – biophysical, small-molecule microarray, fluorescence 635 nm, primary screen (AID 1181); conditions: higher = more signal;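 also: score merges 667 nm emission and signal to noise over triplicate slides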
# Sequence of E3 ubiquitin-protein ligase XIAP (Homo sapiens) (P98170 whole entry, looked up, the tested form may be a part): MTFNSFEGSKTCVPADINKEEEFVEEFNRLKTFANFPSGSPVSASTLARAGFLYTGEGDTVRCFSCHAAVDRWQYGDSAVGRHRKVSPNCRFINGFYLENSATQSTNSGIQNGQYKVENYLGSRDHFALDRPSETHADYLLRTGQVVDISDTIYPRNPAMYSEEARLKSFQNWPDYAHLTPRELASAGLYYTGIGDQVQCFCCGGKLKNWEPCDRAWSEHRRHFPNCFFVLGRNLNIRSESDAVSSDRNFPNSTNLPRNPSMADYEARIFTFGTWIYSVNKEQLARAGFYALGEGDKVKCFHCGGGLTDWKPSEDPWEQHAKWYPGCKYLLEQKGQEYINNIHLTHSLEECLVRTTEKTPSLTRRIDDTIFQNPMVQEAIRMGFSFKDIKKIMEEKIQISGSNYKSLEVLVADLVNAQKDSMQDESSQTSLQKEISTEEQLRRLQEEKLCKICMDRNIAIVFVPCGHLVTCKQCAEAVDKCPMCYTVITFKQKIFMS
# [11] = tested on: XIP peptide (Xip251-270) binding; experiment: XIP fragment 251-270 binding compounds – biochemical, small-molecule microarray, fluorescence 635/667 nm, 0.1 µg/mL protein, primary screen (AID 1182); conditions: fluorescent protein binding, 635 nm, higher = more signal, called active from +8 up or from −8 down
# [12] = tested on: XIP peptide (Xip251-270); experiment: compounds binding XIP fragment 251-270 – biochemical, small-molecule microarray, fluorescence 635/667 nm, 0.5 µg/mL protein, primary screen (AID 1183); conditions: fluorescence 635 nm, higher = more signal
# [13] = blood-stage malaria parasite viability loss – strain 3D7, DAPI fluorescence, 100 nL, primary screen (AID 1184);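 also: parasites grown inside human red blood cells in medium with human serum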; conditions: P. falciparum 3D7 growth, 3 d, higher = more signal
# [14] = target: Homeobox protein Hox-A13 (Mus musculus) (UniProt Q62424); experiment: disruptors of Hoxa13 oligonucleotide interaction – biochemical, fluorescence polarization, labeled oligonucleotide, primary screen (AID 1185); conditions: Hoxa13:DNA binding, 15 min, higher = more signal, called active from +8 up or from −8 down
# Sequence of Homeobox protein Hox-A13 (Mus musculus) (Q62424 whole entry, looked up): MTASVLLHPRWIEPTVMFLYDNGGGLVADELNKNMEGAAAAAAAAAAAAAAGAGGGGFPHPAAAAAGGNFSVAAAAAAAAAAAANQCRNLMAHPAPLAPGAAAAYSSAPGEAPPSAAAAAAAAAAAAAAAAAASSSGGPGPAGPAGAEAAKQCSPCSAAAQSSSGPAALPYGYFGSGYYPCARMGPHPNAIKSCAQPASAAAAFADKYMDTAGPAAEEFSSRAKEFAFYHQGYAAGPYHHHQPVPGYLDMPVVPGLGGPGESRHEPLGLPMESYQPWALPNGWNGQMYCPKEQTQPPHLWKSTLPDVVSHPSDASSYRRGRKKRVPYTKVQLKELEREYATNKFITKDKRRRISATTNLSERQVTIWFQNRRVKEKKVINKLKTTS
# [15] = blockers of DNA damage checkpoint Chk1 activation – imaging, HeLa, hydroxyurea, phospho-Chk1 antibody, percent positive cells, primary screen (AID 1186); conditions: hydroxyurea-induced phospho-Chk1 immunofluorescence imaging, higher = more signal
# [16] = blockers of DNA damage checkpoint Chk1 activation – imaging, HeLa, hydroxyurea, phospho-Chk1 nuclear intensity, primary screen (AID 1187); conditions: hydroxyurea-induced phospho-Chk1 immunofluorescence imaging, higher = more signal
SMILES,z-score [1],z-score [2],z-score [3],composite z-score [4],z-score [5],z-score [6],z-score [7],z-score [8],z-score [9],composite z-score [10],composite z-score [11],composite z-score [12],z-score [13],z-score [14],z-score [15],z-score [16]
C[C@]1(C(=O)NCCN2CCOCC2)c2ccccc2C(=O)N(Cc2ccc(OC(F)(F)F)cc2)[C@H]1c1ccc(CO)cc1,0.209,-0.427 (inactive),-0.191 (inactive),-0.277 (inactive),0.0435 (inactive),-0.393 (inactive),0.815 (inactive),0.121 (inactive),0.206,-0.0663,-0.0513 (inactive),0.466,-1.08,-4.78 (inactive),-0.198 (inactive),-0.0723 (inactive)
C=CCN1Cc2ccccc2C[C@@]2(N=C(c3ccc(OCCCO)cc3)O[C@H]2c2ccccc2)C1=O,0.211,-5.82 (inactive),-3.09 (inactive),-0.13 (inactive),0.535 (inactive),0.0893 (inactive),-0.137 (inactive),0.468 (inactive),-4.81,-0.031,0.247 (inactive),0.691,-2.09,-3.98 (inactive),-0.468 (inactive),-0.399 (inactive)
O=C1O[C@@H](c2ccccc2)[C@@H](c2ccccc2)N2[C@@H](c3ccc(O)cc3)[C@]3(C(=O)Nc4ccc(C#CC5=CCCCC5)cc43)[C@@H](C(=O)N3CCN(c4ncccn4)CC3)[C@H]12,1.48,-0.066 (inactive),-0.0922 (inactive),-0.824 (inactive),-0.0478 (inactive),0.207 (inactive),-0.289 (inactive),-0.348 (inactive),-0.385,0.118,-0.168 (inactive),0.657,-1.97,0.676 (inactive),-0.0981 (inactive),-0.0223 (inactive)
CC(C)OC(=O)CC(=O)CC(O)c1cccc(C#N)c1 (configuration not stated),0.532,-0.167 (inactive),0.343 (inactive),-1.29 (inactive),0.533 (inactive),-0.828 (inactive),0.283 (inactive),1.93 (inactive),-0.0069,-0.267,0.768 (inactive),0.778,0.612,-0.542 (inactive),-0.467 (inactive),-0.295 (inactive)
CC(C)(C)OC(=O)CC[C@@]1(C(=O)O)N=C(c2ccc(OCCCO)cc2)O[C@@H]1c1ccccc1CN=[N+]=[N-],0.911,-0.496 (inactive),-0.378 (inactive),0.221 (inactive),-0.0988 (inactive),0.323 (inactive),1.35 (inactive),1.35 (inactive),-1.09,0.492,-0.168 (inactive),0.963,0.664,-4.73 (inactive),-0.0889 (inactive),-0.0647 (inactive)
CCCN1C(=O)[C@]2(Cc3ccccc3)N=C(c3ccc(OCCCO)cc3)O[C@@H]2c2ccccc21,0.734,-1.94 (inactive),-0.753 (inactive),-0.42 (inactive),-0.0963 (inactive),0.931 (inactive),0.94 (inactive),0.718 (inactive),-1.13,0.108,-0.116 (inactive),0.594,-2.26,-4.81 (inactive),-0.143 (inactive),0.231 (inactive)
CC(C)(C)N1CC=CC23O[C@@H]4C=CCOC(=O)[C@@H]4[C@H]2C(=O)N(CCCO)[C@@H]3C1=O (some centres not stated),-0.922,0.114 (inactive),-1.27 (inactive),-0.257 (inactive),-0.317 (inactive),0.297 (inactive),-1.04 (inactive),-0.955 (inactive),-0.808,0.55,-0.466 (inactive),-0.825,-1.87,-3.12 (inactive),-0.263 (inactive),-0.327 (inactive)

# — PubChem BioAssay
